In the library only some 4.1% were active in any assay of this set; here they are far more common.
Anthrax LF prot: anthrax lethal factor protease inhibition. AID 588501. inhibition, % at 10 µM. 360,000 tested, 0.12% active. multiplex microsphere protease cleavage assay, LF; further: plate controls were buffer without enzyme for full effect and enzyme alone for no effect
MazF activator: MazEF (E. coli) toxin RNase activation. FAM/BHQ RNA-DNA oligo cleavage fluorescence, 5 h. activation, % at 20 µM. 350,000 tested, 0.32% active. AID 504720; in the data active means activation above about 50%
Target sequence (P0AE70 whole entry, looked up): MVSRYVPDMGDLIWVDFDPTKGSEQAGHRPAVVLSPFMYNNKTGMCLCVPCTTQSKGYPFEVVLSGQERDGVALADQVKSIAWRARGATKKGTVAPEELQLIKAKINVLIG
BoNT-F LC inh: inhibitors of Botulinum neurotoxin F light chain protease; inhibition, % at 10 µM; 360,000 tested, 0.22% active; AID 588497; Multiplex microsphere protease cleavage assay, flow cytometry; in the data active means inhibition above about 35%, passing the limit was not always enough; inconclusive means no clear call, values can overlap the other calls; further: plate controls were buffer without enzyme for full effect and enzyme alone for no effect
DUSP3 inh: DUSP3 (human) phosphatase inhibition; 290,000 tested, 0.52% active; recombinant VHR phosphatase, pNPP absorbance; inhibition, % at 13.3 µM; AID 1654; in the data active means inhibition above about 50%
Target sequence (P51452 whole entry, looked up): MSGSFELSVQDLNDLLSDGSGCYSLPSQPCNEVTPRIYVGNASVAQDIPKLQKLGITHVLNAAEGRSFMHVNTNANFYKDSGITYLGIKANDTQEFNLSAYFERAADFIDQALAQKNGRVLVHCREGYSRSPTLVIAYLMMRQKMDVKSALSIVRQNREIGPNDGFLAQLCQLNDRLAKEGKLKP
Bead autofluor: counter-screen for toxin protease inhibitors: compound fluorescence | compound autofluorescence counterscreen, microsphere flow cytometry; active compounds read high | fluorescence intensity (concentration not given with the values) | 360,000 tested, 3.1% active; in the data active means fluorescence intensity above about 16000; inconclusive means no clear call, values can overlap the other calls
BoNT A protease: BoNT A light chain protease inhibition; inhibition, % at 10 µM; 360,000 tested, 0.17% active; multiplex microsphere protease substrate cleavage, flow cytometry; further: plate controls were buffer without enzyme for full effect and enzyme alone for no effect
Numbers without * were called inactive; ? = inconclusive; / = no result shown; ! = not confirmed by another sample. Unless noted, no stated cut-off is given here; in the data, active means inhibition above about 30%; inconclusive means no clear call, values can overlap the other calls; inactive means below that.

SMILES	Anthrax LF prot	MazF activator	BoNT-F LC inh	DUSP3 inh	Bead autofluor	BoNT A protease
CCOC(=O)c1sc(NC(=O)CSc2n[nH]c(-c3ccc(Cl)cc3Cl)n2)c(C#N)c1C	0.2	0.9	-2.2	13.2	23279*	?
CC(=O)NCCCc1nc2ccccc2n1Cc1ccccc1C	-0.3	7.9	-2.2	0.3	24006*	?
CC1(c2nc3ccccc3[nH]2)c2ccccc2C(=O)N1Cc1ccccc1 (stereo not drawn)	3.6	/	-3.4	/	4535	0.4
COc1ccc(-c2cn3cccnc3n2)cc1NC(=O)c1ccc(Br)o1	-1.6	0.6	-1.6	14.0	20830*	-0.4
O=C(Nc1nncs1)c1cccc(S(=O)(=O)N2CCOCC2)c1	-0.4	7.3	0.4	10.8	16353*	0.7
Cc1nc(Cl)c(C#N)cc1-c1ccccc1	1.9	9.8	-2.0	18.6	19692*	0.2
C=C(C)CSc1nnc(-c2cccc(Cl)c2)n1N	-3.4	3.1	5.2	7.8	21220*	3.5
COCCOC(=O)C1=C(C)Nc2nc(C)nn2C1c1ccc(F)cc1 (stereo not drawn)	6.0	8.5	3.8	-4.1	18889*!	?
COc1cc(NC(=O)C2CC(c3cccc(Br)c3)=NO2)cc(OC)c1OC (stereo not drawn)	15.9	-3.6	0.0	12.7	3964	5.1
Cc1ccc(S(=O)(=O)CCSc2ccc(C(F)(F)F)cn2)cc1	?	5.6	35.6*	-2.5	4179	-1.7
COC(=O)Cc1cc(C)cc2c(=O)cc(-c3ccoc3)oc12	/	-26.5	/	/	/	/
CCOC(=O)c1c(C)[nH]c(C(=O)COC(=O)C2CC2)c1C	?	-19.8	?	/	?	?
Cc1ccc(NC(=O)CN2C(=O)C3CC=C(Cl)CC3C2=O)cc1 (stereo not drawn)	7.7	12.7	-17.3	15.8	3920	1.0
COc1ccccc1CNC(=O)COC(=O)c1cc(=O)c2ccccc2o1	-11.2	-1.5	1.6	/	2818	0.2
O=C(Nc1nnc(-c2ccc(F)cc2)o1)c1ccc(S(=O)(=O)N2CCOCC2)cc1	-0.2	2.2	-3.7	-13.9	4224	0.7
COc1cc(OC)c(OC)cc1CNC1CCCCCC1	1.3	-0.3	2.5	12.7	18257*	4.0
CCCCNC(=O)C1(C)CCC(=O)N1c1cc(C(C)(C)C)nn1C (stereo not drawn)	3.8	/	0.7	/	5842	0.2
CCCN1C(=O)/C(=C/c2c(NCCCOC(C)C)nc3c(C)cccn3c2=O)SC1=S	8.3	435.8*	35.3*	29.1	4542	14.8
CC(C)(C)c1cnnn1-c1ccc(C(=O)CCl)cc1	0.5	8.8	-27.9	-0.1	3229	-0.1
COc1cccc(-n2cc(C(=O)NCCCOC(C)C)c3ccccc3c2=O)c1	-2.6	-6.6	11.4	31.1	3234	-1.9
CCC(C)c1ccc(C(CC)NC(=O)C2CCCO2)cc1 (stereo not drawn)	/	2.5	/	-3.2	/	/
CC(=O)c1ccc(NS(=O)(=O)Cc2ccccc2)cc1	3.6	-8.3	0.1	29.9	12649	0.9
O=C1Nc2ccccc2N(O)N1c1ccc(Cl)cc1	-2.5	2.8	-4.8	2.0	2426	0.0
O=C(Nc1ccccc1NC(=O)NC1CCCCC1)NC1CCCCC1	-2.1	1.1	-3.3	6.0	16874*	?
CN(C)c1nc2c(c(=O)n(C)c(=O)n2C)n1Cc1ccccc1	0.9	2.7	-2.1	13.6	22117*	-0.2
SMILES	Anthrax LF prot	MazF activator	BoNT-F LC inh	DUSP3 inh	Bead autofluor	BoNT A protease
CC(C)(C)N1C(=O)Cc2c1nc(N)c1c(N)nc(N3CCCCC3CO)c(C#N)c21 (stereo not drawn)	-3.6	-21.9	2.0	57.5*	2601	3.5
CCCCC(=O)Nc1ccc(C(=O)NCC(=O)OC)cc1	-0.2	6.1	2.3	8.3	22542*	-1.0
O=C1c2ccccc2C(=O)N1CCCn1ccnc1	13.3	-6.8	?	15.6	3039	0.7
Cc1cccc(/C=N/NC(=O)c2ccccc2OCc2cccc(Br)c2)n1	-8.2	-1.2	-13.3	11.8	3562	-3.5
Cc1cccc(NC(=O)c2nc[nH]c2C(=O)N2CCC(C)CC2)c1	3.7	8.7	-4.7	/	2988	-1.2
CN(CCc1ccccc1)C(CCc1ccccc1)C(=O)Nc1ccc2c(c1)OCCO2 (stereo not drawn)	-1.7	/	-8.2	/	4023	-0.3
COc1cccc(CC(=O)OCC(=O)NC(C)c2ccc(F)cc2)c1 (stereo not drawn)	-5.9	-10.9	2.7	/	3941	-0.3
Cc1ccc(C2CC(=O)Nc3sc(C(N)=O)c(N)c32)cc1 (stereo not drawn)	-0.9	1.7	0.0	7.2	21762*	1.3
COc1ccc(C(=O)NC(C)c2nnc(SCC(=O)NC3CCCC3)n2C)cc1 (stereo not drawn)	-1.7	5.7	-0.6	52.9*	6421	-2.4
CC1(C)CC(=O)C(C2C3=C(CC(C)(C)CC3=O)Oc3ccccc32)=C(O)C1 (stereo not drawn)	0.2	-3.6	2.9	-6.6	2857	-0.4
O=C(Nc1cccc(C(F)(F)F)c1)C1CCCN1S(=O)(=O)c1cccc2cccnc12 (stereo not drawn)	-0.6	-5.3	-1.8	47.9	20787*	?
COc1ccc(OC)c(NC(=O)C2CCN(c3ncccn3)CC2)c1	-4.2	1.8	-1.4	3.0	19922*	1.3
O=C(Nc1nnc(-c2ccccc2)s1)c1ccc(Cl)c(S(=O)(=O)N2CCOCC2)c1	/	/	/	4.2	/	/
CC(C)(C)c1cc(NCCCn2ccnc2)n2ncc(-c3ccc(Cl)cc3)c2n1	-5.0	-21.2	-9.8	52.7*	25531*	?
O=C(Nc1ccn(Cc2ccc(Cl)cc2)n1)c1ccc2c(c1)OCO2	-1.7	4.3	-3.1	0.1	24410*	-3.0
Cc1ccc(NC(=O)N2CCN(c3ccccn3)CC2)cc1	-1.0	2.7	1.6	-15.5	22825*	0.7
COc1ccccc1C(=O)Nc1ccnn1C1CCN(Cc2cnc(N(C)C)s2)CC1	-4.1	5.8	4.8	8.6	5434	-1.1
O=C(Nc1ccc(NC(=O)c2cccs2)c(Cl)c1)c1ccco1	0.6	-2.2	-0.3	5.6	2204	0.7
Cc1ccc(Nc2nc(-c3ccc(S(=O)(=O)N4CCCC4)cc3)cs2)cc1C	-4.6	1.4	-8.8	32.1	25361*	-4.4
Cc1oc(-c2ccccc2Cl)nc1CSCC(=O)N1CCCC1	1.3	12.3	3.7	16.8	22629*	0.9
CC(C)CNC(=O)C(=O)NC1CCCC1	-2.8	7.6	-5.7	/	3146	0.0
CN1CCN(c2nc(-c3ccccc3)c3cc(Cl)ccc3n2)CC1	4.6	0.2	2.9	17.6	2866	6.1

Screening results as filed in PubChem.
